These results are taken from the supplement of paper PMC10849652.

The full data set covers some 8,800 targets. This sample favours those with a hit. About 0.5% of all pairs of compound and target were hits. Values without a mark were called inactive.

Chain of UniProt Q9NRP7 (Q9NRP7 whole entry, looked up): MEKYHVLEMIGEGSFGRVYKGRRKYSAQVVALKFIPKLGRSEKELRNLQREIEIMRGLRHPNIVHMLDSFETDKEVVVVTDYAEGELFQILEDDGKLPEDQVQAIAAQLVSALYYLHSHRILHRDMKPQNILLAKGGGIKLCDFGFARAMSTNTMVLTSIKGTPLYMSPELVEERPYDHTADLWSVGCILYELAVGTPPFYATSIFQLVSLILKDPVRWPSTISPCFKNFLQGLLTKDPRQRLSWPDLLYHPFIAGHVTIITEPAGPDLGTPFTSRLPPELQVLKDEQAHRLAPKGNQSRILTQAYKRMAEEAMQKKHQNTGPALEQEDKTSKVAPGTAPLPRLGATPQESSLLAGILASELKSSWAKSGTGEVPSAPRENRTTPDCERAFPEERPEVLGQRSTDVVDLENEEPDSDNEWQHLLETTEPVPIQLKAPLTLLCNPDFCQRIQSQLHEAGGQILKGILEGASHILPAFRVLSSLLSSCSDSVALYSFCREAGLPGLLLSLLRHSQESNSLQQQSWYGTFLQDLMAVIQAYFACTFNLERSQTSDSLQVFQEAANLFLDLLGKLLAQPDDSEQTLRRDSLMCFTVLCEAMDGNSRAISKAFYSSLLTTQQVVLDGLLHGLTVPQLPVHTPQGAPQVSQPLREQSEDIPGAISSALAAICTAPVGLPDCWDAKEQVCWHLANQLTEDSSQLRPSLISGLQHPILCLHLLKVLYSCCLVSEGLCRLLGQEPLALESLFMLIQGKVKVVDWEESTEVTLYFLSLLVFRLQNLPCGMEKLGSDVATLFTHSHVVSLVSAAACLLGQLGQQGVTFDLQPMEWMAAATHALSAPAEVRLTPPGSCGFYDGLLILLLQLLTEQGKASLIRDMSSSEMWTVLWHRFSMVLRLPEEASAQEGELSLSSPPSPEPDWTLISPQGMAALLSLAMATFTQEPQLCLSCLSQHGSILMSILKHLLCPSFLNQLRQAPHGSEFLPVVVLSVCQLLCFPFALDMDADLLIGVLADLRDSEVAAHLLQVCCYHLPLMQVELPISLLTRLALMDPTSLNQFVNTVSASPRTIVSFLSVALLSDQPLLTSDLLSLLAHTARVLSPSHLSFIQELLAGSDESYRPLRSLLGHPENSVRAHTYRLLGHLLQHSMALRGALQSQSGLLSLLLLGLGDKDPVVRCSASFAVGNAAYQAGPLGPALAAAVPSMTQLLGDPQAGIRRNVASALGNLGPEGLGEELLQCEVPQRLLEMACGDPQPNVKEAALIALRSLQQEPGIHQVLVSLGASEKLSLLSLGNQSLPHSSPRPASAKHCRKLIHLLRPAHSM
Chain of UniProt Q6KCM7 (Q6KCM7 whole entry, looked up): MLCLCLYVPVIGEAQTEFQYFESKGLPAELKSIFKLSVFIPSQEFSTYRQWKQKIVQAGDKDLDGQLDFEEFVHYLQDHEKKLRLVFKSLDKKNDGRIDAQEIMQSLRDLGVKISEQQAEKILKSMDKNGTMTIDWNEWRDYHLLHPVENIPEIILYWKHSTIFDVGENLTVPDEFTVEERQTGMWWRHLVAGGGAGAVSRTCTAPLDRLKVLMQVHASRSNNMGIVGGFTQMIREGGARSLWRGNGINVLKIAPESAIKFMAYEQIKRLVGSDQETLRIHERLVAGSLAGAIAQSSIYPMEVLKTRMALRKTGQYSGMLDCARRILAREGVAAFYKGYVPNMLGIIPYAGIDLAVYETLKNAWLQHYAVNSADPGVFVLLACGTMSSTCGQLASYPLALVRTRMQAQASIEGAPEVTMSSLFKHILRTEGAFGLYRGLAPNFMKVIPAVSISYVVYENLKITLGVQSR
Chain of UniProt Q13242 (Q13242 whole entry, looked up): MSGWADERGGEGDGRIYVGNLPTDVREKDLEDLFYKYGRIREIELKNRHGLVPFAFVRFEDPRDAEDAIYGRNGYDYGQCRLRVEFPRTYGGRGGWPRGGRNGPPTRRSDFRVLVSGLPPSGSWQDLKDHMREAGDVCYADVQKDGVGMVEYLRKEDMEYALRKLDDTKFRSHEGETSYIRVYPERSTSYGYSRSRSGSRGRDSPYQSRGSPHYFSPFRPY
Chain of UniProt Q9H2D1 (Q9H2D1 whole entry, looked up): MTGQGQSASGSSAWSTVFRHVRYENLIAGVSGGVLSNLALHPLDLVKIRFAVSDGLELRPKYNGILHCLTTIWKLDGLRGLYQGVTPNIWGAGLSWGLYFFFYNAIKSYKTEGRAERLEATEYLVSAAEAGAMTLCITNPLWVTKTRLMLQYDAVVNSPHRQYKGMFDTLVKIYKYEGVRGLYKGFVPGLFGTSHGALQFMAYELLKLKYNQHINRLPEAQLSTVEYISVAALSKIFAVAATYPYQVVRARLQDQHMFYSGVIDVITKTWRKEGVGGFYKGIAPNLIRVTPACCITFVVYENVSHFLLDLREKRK
Chain of UniProt Q9P289 (Q9P289 whole entry, looked up): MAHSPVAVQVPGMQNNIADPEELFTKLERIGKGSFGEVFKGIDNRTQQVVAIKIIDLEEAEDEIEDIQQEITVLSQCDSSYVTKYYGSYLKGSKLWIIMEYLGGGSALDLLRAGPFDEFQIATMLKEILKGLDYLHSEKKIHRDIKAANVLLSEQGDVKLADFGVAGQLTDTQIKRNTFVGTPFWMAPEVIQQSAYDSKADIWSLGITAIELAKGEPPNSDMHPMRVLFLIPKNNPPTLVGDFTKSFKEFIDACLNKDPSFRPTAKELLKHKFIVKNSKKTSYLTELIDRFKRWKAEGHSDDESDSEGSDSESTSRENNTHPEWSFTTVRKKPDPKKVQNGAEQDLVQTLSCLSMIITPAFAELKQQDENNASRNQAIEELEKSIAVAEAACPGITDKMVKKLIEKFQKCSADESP
Chain of UniProt Q13573 (Q13573 whole entry, looked up): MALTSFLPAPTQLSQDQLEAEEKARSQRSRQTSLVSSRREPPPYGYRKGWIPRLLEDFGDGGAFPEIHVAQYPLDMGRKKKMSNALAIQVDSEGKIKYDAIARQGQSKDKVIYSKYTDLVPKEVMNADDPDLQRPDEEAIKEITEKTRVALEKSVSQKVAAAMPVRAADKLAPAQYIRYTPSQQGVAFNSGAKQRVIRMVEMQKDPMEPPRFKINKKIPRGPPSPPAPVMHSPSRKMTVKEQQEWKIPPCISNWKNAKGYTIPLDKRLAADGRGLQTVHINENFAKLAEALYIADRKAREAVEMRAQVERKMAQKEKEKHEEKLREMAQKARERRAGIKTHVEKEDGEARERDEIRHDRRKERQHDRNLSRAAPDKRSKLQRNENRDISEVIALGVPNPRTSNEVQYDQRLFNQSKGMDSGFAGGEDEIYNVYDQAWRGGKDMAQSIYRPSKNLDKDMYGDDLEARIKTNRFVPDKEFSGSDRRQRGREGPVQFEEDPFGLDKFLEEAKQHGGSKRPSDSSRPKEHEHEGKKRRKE
Chain of UniProt Q96SB8 (Q96SB8 whole entry, looked up): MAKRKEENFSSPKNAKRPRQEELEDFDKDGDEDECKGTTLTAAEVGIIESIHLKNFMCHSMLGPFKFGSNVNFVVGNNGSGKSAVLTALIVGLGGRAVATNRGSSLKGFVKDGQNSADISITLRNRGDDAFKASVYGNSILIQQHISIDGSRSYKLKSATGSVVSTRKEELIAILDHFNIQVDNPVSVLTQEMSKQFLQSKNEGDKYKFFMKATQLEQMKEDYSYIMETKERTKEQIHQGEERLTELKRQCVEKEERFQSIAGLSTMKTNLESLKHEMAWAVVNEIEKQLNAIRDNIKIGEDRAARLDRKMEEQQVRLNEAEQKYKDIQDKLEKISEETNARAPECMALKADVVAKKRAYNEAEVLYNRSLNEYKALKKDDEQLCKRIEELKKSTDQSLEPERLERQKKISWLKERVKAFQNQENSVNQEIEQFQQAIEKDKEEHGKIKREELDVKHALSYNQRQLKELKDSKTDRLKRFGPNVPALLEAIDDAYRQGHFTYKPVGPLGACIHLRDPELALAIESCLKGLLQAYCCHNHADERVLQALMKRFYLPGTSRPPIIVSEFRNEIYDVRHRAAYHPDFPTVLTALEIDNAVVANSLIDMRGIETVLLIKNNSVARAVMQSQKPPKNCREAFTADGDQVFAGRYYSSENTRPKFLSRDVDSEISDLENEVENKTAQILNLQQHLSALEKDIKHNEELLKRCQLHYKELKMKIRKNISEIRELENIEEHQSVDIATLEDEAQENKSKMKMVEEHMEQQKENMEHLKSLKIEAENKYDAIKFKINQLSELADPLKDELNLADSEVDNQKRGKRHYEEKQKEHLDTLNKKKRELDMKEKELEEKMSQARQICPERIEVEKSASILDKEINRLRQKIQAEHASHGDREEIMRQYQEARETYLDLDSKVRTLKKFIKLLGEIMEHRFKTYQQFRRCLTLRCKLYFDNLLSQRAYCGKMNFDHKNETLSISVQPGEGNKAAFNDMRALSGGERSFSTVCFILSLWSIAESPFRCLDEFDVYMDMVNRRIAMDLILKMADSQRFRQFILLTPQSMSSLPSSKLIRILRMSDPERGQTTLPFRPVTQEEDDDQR
Chain of UniProt Q8WUM9 (Q8WUM9 whole entry, looked up): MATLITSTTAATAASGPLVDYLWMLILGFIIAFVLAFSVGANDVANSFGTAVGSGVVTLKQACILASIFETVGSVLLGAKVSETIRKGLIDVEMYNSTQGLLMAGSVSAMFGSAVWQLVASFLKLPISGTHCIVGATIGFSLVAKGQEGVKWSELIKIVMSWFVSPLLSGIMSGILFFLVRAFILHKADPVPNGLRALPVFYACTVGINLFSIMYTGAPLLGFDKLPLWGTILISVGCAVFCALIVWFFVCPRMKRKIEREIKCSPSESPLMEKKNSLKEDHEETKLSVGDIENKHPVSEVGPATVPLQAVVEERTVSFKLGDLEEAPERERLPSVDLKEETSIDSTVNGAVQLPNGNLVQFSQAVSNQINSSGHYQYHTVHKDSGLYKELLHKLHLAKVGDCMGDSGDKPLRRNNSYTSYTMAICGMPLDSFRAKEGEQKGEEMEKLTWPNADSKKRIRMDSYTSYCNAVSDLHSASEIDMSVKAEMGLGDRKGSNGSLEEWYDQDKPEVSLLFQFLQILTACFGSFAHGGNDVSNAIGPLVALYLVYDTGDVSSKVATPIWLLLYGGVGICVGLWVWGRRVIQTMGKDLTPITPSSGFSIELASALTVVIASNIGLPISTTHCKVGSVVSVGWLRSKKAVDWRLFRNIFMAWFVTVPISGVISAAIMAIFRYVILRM

Compound in one test: Cc1sc2c(c1C)C(c1ccc(Cl)cc1)=N[C@@H](CC(=O)OC(C)(C)C)c1nnc(C)n1-2
Kind of test: log2 fold change, soluble protein after heating vs DMSO (PISA); higher = thermal stabilisation; K562 lysate, 10 uM; active = over 0.2 and 3.5 SD of the protein, either way, in both replicates (recomputed). An outline of the steps: (§1)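 Values give the log-two fold change in thermal stability against solvent controls, from duplicates. Crude K562 extract at 1 mg/mL protein, made by dounce homogenisation in PBS pH 7.4 with 1 mM MgCl2, was treated with 10 μM compound for 30 min. After 3 min heating across 48°C-58°C, aliquots were pooled, adjusted to 0.5% NP-40 at 4°C and centrifuged at 21,000xg for 90 min. The supernatant was measured by TMTpro 16plex LC-MS/MS with channel sums equalised.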
For the target SLC20A1 (UniProt Q8WUM9), the log2 fold change was -0.046. The same measure, in the same setting: as for SRSF9 (UniProt Q13242), the figure is 0.06; as for SH3GL3 isoform 3 (UniProt Q99963), -0.169; as for STK11IP (UniProt Q8N1F8), 0.019. SMC1B isoform 3 (UniProt Q8NDV3): the log2 fold change was -0.063. Still for that read-out and setting: the value for SNW1 (UniProt Q13573) was 0.022; that for SLC25A25 isoform 3 (UniProt Q6KCM7) was 0.034.

Compound in another test: c1ccc([C@@H]2C[C@H]2NC2CCNCC2)cc1
The test is described as above. The essentials:
as §1
For SNCA (UniProt P37840), the log2 fold change was -0.077. The same measure, in the same setting: as for SLC25A32 (UniProt Q9H2D1), the figure is -0.06. For the target SMG7 (UniProt Q92540), the log2 fold change is 0.029. Consider SH3BP5L (UniProt Q7L8J4), for which the log2 fold change is -0.024.

As to SMC6 (UniProt Q96SB8), the log2 fold change was -0.047. For STK26 (UniProt Q9P289), the log2 fold change was 0.02. Still for that read-out and setting: as for SHCBP1 (UniProt Q8NEM2), the figure is -0.039. Regarding SLC25A44 (UniProt Q96H78), the log2 fold change was -0.17. Still for that read-out and setting: the value for STAU1 (UniProt O95793) was 0.09. The same measure, in the same setting: as for TARBP1 (UniProt Q13395), the figure is 0.053. Take TAOK2 (UniProt Q9UL54): the log2 fold change is -0.105. With SFN (UniProt P31947), the log2 fold change is 0.046. The same measure, in the same setting: as for SLC11A2 isoform 3 (UniProt P49281), the figure is 0.003. Take SLC29A2 (UniProt Q14542): the log2 fold change was -0.233. The same measure, in the same setting: the value for STK36 (UniProt Q9NRP7) was -0.42.

For SLC30A9 (UniProt Q6PML9), the log2 fold change is -0.105.
